These results are taken from PubChem BioAssay (NCI).

Compounds without any hit were thinned out: in the full panel of roughly 83,000, 20% have a hit.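 Step 1: grow cells in 96-well plates. Step 2: add test compound at a single concentration. Step 3: incubate 48 h. Step 4: record percent growth.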 Values without a mark were called inactive. Activity calls are given as the source filed them. The calls were made as follows: active = growth percent below 10; inactive = the rest.

In the assay the test system is HL-60(TB) leukemia. As to the kind of experiment: NCI-60 one-dose screen, 48 h (100 = growth as untreated, 0 = no growth, -100 = all killed). The conditions noted are these: 10 µM unless noted.
For `C#CCOc1ccc(/C=N/Nc2nc(-c3ccc(OC)cc3)cs2)cc1`, the growth is 60%.

On to `COc1ccc2c(c1)C=CC1(O2)Oc2ccc(OC)cc2C=C1C` (stereo not given), for which the growth was -3.1% (active).

With `COc1cc(/C=C/C(=O)c2ccc(F)cc2)ccc1Oc1nc(NCCO)nc(N2CCOCC2)n1`, the growth is 39.8%.

As for `CCc1ccc(NC(=O)N[C@@H](Cc2cc(F)cc(F)c2)C(=O)N[C@@H]2C(=O)N3CCC[C@H]3C(=O)N3CCO[C@H](C)[C@H]3C(=O)N[C@@H](CO)C(=O)N3C[C@H](C)C[C@H]3C(=O)O[C@H]2C)c(F)c1`, the growth is 15.4%.

Turning to `COc1ccc(/C=N/NC(=O)c2[nH]c3ccc(Br)cc3c2-c2ccccc2)s1`, the growth is -44.2% (active).

In the case of `Cc1ccc(C(=O)CSc2nc3ccccc3c(=O)n2C)cc1`, the growth was 87.4%.

In the case of `CCOC(=O)c1cccnc1Nc1ccc(NC(=O)Nc2ccc(Cl)c(C(F)(F)F)c2)cc1`, the growth is 29.4%.

Consider `CC(=O)C1=C(C)NC(NN)=NC1c1cccc(Cl)c1` (stereo not given), for which the growth was 115%.

Turning to `O=C(COc1ccc(/C=C2\C(=O)Nc3ccc(F)cc32)cc1)Nc1ccccc1`, the growth is 95.9%.

As to `NS(=O)(=O)c1ccc(-n2cc(CC=O)nn2)cc1`, the growth is 105%.

For `Cc1ccc(NC(=O)/C=C/c2ccc(OCCCOc3ccc4c(C)cc(=O)oc4c3)cc2)cc1`, the growth is 98.5%.

As to `C[C@@H]1CN(c2ccc3ncc(C#Cc4cncc(C(=O)Nc5ccc(CN6CCN(C)CC6)c(C(F)(F)F)c5)c4)n3n2)C[C@H](C)O1`, the growth was -30.7% (active).

For `Cc1ccc2c(n1)C(=O)C(Cl)=C(Nc1cccc(C(=O)OC(C)(C)C)c1)C2=O`, the growth was 16.7%.

As for `COC(=O)c1[nH]nc2c1C1(C(=O)c3cccc4cccc1c34)C(C#N)=C(N)O2` (stereo not given), the growth is 82.5%.

With `Clc1ccc2c(N/N=C/c3c[nH]c4ccccc34)ccnc2c1`, the growth was -34.7% (active).

Turning to `CSc1nccc(-c2c(-c3ccc(F)c(OCc4ccc(F)cc4)c3)nc3sccn23)n1`, the growth is 78%.

Consider `CN1CCN(Cc2ccc(NC(=O)c3cncc(C#Cc4cnc5ccc(N6CCN(C)CC6)nn45)c3)cc2C(F)(F)F)CC1`, for which the growth was -31.5% (active).

In the case of `CC[C@@](C)(NC(=O)C(C)(C)NC(=O)[C@@H](NC(=O)[C@@H]1CCCN1C(=O)C(C)(C)NC(=O)[C@H](CC(C)C)NC(=O)CNC(=O)C(C)(C)NC(=O)[C@@H](NC(=O)C(C)(C)NC(=O)[C@H](CCC(N)=O)NC(=O)[C@H](C)NC(=O)C(C)(C)NC(=O)[C@H](C)NC(=O)C(C)(C)NC(=O)[C@@H]1CCCN1C(=O)C(C)(C)NC(C)=O)C(C)C)C(C)C)C(=O)N[C@@H](CCC(N)=O)C(=O)N[C@@H](CCC(N)=O)C(=O)N[C@H](CO)Cc1ccccc1`, the growth was -50.8% [4.25 µM] (active).

For `CC(=C(c1ccc(OCCCN(C)C)cc1)c1ccc(OCCCN(C)C)cc1)c1ccc(Cl)cc1`, the growth is 75.5%.

`O=C(CCC(=O)N1CCOCC1)OCCCCCCSc1ccc([N+](=O)[O-])c2nonc12`: the growth is -45.4% (active).

On to `CCCCN1C(=O)/C(=c2\sc3n(c2=O)C2C(NN=3)N(CC)C(=O)N2CC)c2cccc(C)c21` (stereo not given), for which the growth was 2.95% (active).

In the case of `O=C1c2cc(Br)ccc2-n2c1nc1cc(Br)ccc1c2=O`, the growth is 80%.

As to `CCOc1c(C#N)c(Nc2ccc(S(N)(=O)=O)cc2)c(C#N)c2nnc(C)n12`, the growth is 114%.

Turning to `CCN(CC)CCOc1ccc(C(=C(C)Cc2ccc(OC)cc2)c2ccc(OCCN(CC)CC)cc2)cc1`, the growth is -42.3% (active).

In the case of `COc1cc(-c2nc(-c3ccccc3)[nH]c2-c2ccnc(NCCCNS(=O)(=O)c3cccc(F)c3)n2)ccc1F`, the growth is 94.8%.

Take `CS(=O)(=O)Nc1cc(-c2ccc3ncc(C#N)c(NCc4ccccc4)c3c2)cnc1Cl`: the growth is -29.2% (active).

`COCCNc1ccc2ncc(C#Cc3cncc(C(=O)Nc4ccc(CN5CCN(C)CC5)c(C(F)(F)F)c4)c3)n2n1`: the growth is 0.694% (active).

With `Cc1ccc(S(=O)(=O)NCCNc2nc(Nc3ccc(N4CCN(C)CC4)cc3)nc3ccsc23)cc1`, the growth is 86.4%.

For the molecule `O=C(/C=C/c1ccc(F)cc1)Nc1cccc2cccnc12`, the growth was 93.7%.

For the molecule `CCn1c(SCC(=O)Nc2cccc(C(=O)/C=C/c3ccccc3Cl)c2)nc2ccccc2c1=O`, the growth was 107%.

On to `COc1cc2cc(Oc3ccc(NC(=O)c4cc(C(F)(F)F)cc(C(F)(F)F)c4)cc3)c(C)nc2cc1OCCN1CCOCC1`, for which the growth is 89.4%.

As for `O=C(CN1CCN(c2cc(=O)n(-c3ccccc3)c3ccccc23)CC1)Nc1cccc(C(F)(F)F)c1`, the growth is 28.6%.

As for `O=C(CN1C(=O)/C(=C/c2ccccc2)SC1=S)N1CCOCC1`, the growth was 89.1%.

With `CCC/C=C/C=C/C(=O)N[C@@H](Cc1cc(F)cc(F)c1)C(=O)N[C@@H]1C(=O)N2CCC[C@H]2C(=O)N2CCCC[C@H]2C(=O)N[C@@H](C)C(=O)N2C[C@H](C)C[C@H]2C(=O)O[C@H]1C`, the growth was 3.76% (active).

On to `O=c1oc2ccc(-c3ccc(F)cc3F)cc2c(=O)n1-c1cccc(C(F)(F)F)c1`, for which the growth is -32.7% (active).

On to `Cc1cc(Br)ccc1-n1cc(C#N)c(N)c1C(=O)c1ccc(Br)cc1`, for which the growth was 110%.

Turning to `O=C(CN1C(=O)S/C(=C\c2ccccc2)C1=O)Nc1ccc(C(=O)/C=C/c2cc3ccccc3nc2Cl)cc1`, the growth is 80.2%.

For the molecule `O=C(Nc1cccc(-c2nc(-c3ccc(NC(=O)c4cccs4)cc3Cl)no2)c1)Nc1ccc(NC(=O)C2CC2)c(C(F)(F)F)c1`, the growth was 6.9% (active).

For `Nc1ncc(-c2ccc(NS(=O)(=O)c3ccc(Cl)c(Cl)c3)cc2)[nH]1`, the growth was 47.7%.

Consider `COc1cc(OC)c(S(=O)(=O)N(CCCl)CCCl)cc1C(=O)/C=C/c1ccc(Cl)cc1`, for which the growth was 49.4%.
